High-throughput results: PubChem BioAssay, Buhrlage Lab, Dana-Farber Cancer Institute and Novartis Institutes for BioMedical Research (Cambridge, Mass)
USP28 block – blocks human USP28 ubiquitin-rhodamine cleavage; inhibition, % at 25 µM; purified USP28, Ub-rhodamine cleavage fluorescence, 30 min; Q96RU2; 47,000 tested, 3% active
USP30 inh – inhibitors of human USP30 deubiquitinase; purified USP30, Ub-rhodamine cleavage fluorescence; AID 1645860; inhibition, % at 25 µM; 47,000 tested, 5.3% active
USP8 block – blocks human USP8 ubiquitin-rhodamine cleavage; 47,000 tested, 4.2% active; AID 1645853; inhibition, % at 20 µM; purified USP8, Ub-rhodamine cleavage fluorescence, 30 min; P40818
USP10 block – inhibitors of human USP10 deubiquitinase; purified USP10, Ub-rhodamine fluorescence, 60 min; inhibition, % at 20 µM; 47,000 tested, 1.1% active; AID 1645856
Target sequence (Q14694 whole entry, looked up): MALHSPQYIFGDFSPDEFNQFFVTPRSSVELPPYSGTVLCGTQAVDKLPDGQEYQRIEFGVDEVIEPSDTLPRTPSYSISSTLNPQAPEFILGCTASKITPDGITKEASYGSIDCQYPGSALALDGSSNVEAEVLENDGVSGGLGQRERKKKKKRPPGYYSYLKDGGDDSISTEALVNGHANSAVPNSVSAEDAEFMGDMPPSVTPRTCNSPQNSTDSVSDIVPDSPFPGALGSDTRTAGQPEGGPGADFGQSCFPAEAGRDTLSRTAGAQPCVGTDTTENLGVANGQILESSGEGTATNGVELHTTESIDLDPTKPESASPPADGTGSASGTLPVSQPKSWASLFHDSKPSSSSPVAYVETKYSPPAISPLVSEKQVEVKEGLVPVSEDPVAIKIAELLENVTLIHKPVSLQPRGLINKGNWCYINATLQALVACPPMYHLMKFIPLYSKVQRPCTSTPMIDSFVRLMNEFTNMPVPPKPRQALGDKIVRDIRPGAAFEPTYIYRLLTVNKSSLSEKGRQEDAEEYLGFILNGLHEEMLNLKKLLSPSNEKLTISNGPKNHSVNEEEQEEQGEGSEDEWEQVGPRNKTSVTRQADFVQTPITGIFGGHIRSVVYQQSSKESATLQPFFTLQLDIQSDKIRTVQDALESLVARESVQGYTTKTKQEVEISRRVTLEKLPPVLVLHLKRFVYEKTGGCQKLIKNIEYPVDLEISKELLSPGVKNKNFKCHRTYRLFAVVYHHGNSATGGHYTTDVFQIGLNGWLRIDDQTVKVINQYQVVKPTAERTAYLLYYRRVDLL
USP17 inh – blocks human USP17 ubiquitin-rhodamine cleavage. AID 1645855. A8MUK1. inhibition, % at 50 µM. 47,000 tested, 6.5% active. purified USP17, Ub-rhodamine cleavage fluorescence, 3 h
Numbers without * were called inactive; i = inactive; x = no result shown. Sampled rows, rich in hits. Any-hit rate of the full collection: about 13%. Rule as the data show it: active = inhibition above about 30%; inactive = the rest.

SMILES	USP28 block	USP30 inh	USP8 block	USP10 block	USP17 inh
COc1ccc(C(=O)O)cc1S(=O)(=O)N1CCCc2ccccc21	11.0	4.8	80.4*	0.1	42.1*
COCCN1C(=O)C[C@@H]2[C@H]1CCN2C(=O)c1ccc2ccccc2n1	2.3	4.4	-48.0	-0.5	-2.0
COc1ccc(CCn2c(=O)[nH]c3cc(C(=O)NCc4ccco4)ccc3c2=O)cc1OC	-0.6	7.4	42.3*	24.0	-10.8
COc1cccc(NC(=O)CCCSc2nc3ccccc3[nH]2)c1	36.9*	-6.6	2.7	2.9	-4.6
O=C1N[C@H]2OCC[C@H]2[C@H](C2CCN(C(=O)c3ccc(=O)[nH]c3)CC2)N1	-6.0	-20.0	-46.9	0.8	-9.5
CC(C)c1cc2c(c(O)c1O)[C@@]13CCCC(C)(C)[C@@H]1C[C@@H]2OC3=O	32.6*	11.1	2.8	7.3	73.5*
CCOc1cc(C2Nc3ccccc3C(=O)N2c2ccc3c(c2)OCO3)ccc1O (stereo not drawn)	5.8	8.3	30.9*	2.1	11.9
O=C(CSc1ccc2nnc(CCNS(=O)(=O)c3ccccc3)n2n1)NCc1ccc(F)cc1	11.7	16.2	11.3	-2.4	39.1*
Cc1sc2nc(C3CC3)n(C3CCN(C(=O)C4CC4)CC3)c(=O)c2c1C	12.7	32.7*	13.6	11.8	22.5
CC1CCc2cc(F)ccc2N1S(=O)(=O)c1cc(Br)cnc1N (stereo not drawn)	33.5*	18.0	10.0	9.7	17.4
Cc1ccccc1NC(=O)c1ccc(N2CCCCC2)nn1	-2.9	69.6*	-19.6	1.6	46.7*
CC(=O)Nc1ccc(S(=O)(=O)Nc2ccc(Nc3ccc(-n4cccn4)nn3)cc2)cc1	-0.1	50.2*	-217.5	1.9	36.3*
Cc1c(Cl)cccc1S(=O)(=O)N1CCCN(CCn2cccn2)CC1	6.4	0.4	-29.3	-1.8	-0.2
O=C(CCCn1c(=O)[nH]c2ccccc2c1=O)N1CCN(c2ccc(Cl)cc2)CC1	3.0	41.4*	-14.3	2.3	-10.9
O=C(COC(=O)c1ccc(Cl)s1)c1ccc2[nH]c(=O)[nH]c2c1	6.0	-26.0	32.1*	11.0	41.8*
CCC1CCCCN1S(=O)(=O)c1ccc(C(=O)Nc2ccc(S(N)(=O)=O)cc2)cc1 (stereo not drawn)	35.0*	75.8*	8.9	20.4	60.0*
CCCSc1nc(N)c2c3c(sc2n1)COC(C)(C)C3	-10.8	-13.1	3.5	3.1	46.9*
COc1ccc(Cn2nnc(C(=O)N3CCCCC3)c2-n2cccc2)cc1	-5.0	-60.8	7.9	-6.2	30.3*
COc1ccc(N(CC(=O)N2CCCc3ccccc32)S(=O)(=O)c2ccccc2)cc1	13.2	27.3	9.6	7.7	6.2
COc1ccc(-c2nc(-c3nnn(-c4ccc(C)cc4)c3C)no2)cc1OC	14.7	21.7	15.5	-2.6	17.0
FC(F)(F)c1cnc(/C=C/Nc2cccc(Oc3ncc(C(F)(F)F)cc3Cl)c2)c(Cl)c1	-23.7	-84.2	74.5*	-6.0	-5.6
Cc1cccc(C)c1NC(=O)CN1C(=O)CC(c2ccccc2)=Nc2ccccc21	-12.6	9.1	-11.4	39.4*	3.9
CCc1nnc(NC(=O)CN(Cc2ccccc2)S(=O)(=O)c2ccc(Cl)cc2)s1	12.0	55.5*	-26.1	12.8	63.3*
Cc1ccc(CC(=O)Nc2ccc(C)cc2-c2n[nH]c(C3CC3)n2)cc1	-5.7	-22.2	63.5*	30.2*	-15.5
Cc1nc(C2CCCNC2)nc2c1CCC(=O)N2CCc1ccc(F)cc1 (stereo not drawn)	9.4	21.0	8.1	0.1	4.8
SMILES	USP28 block	USP30 inh	USP8 block	USP10 block	USP17 inh
COc1ccc(S(=O)(=O)NC(C)C(=O)NCCCO)cc1C (stereo not drawn)	4.9	-25.6	-150.3	-4.4	-28.0
COc1cccc(CCNC(=O)CCn2c(=O)c(C)nc3cc(C)c(C)cc32)c1	-269.5	i	-12.2	-4.7	-177.6
COc1ccc2c(c1)CCc1c(C(=O)NCc3cccnc3)noc1-2	18.2	52.9*	28.3	-4.6	47.0*
CCN1C(=O)c2c(C(=O)NC(C)C)ncn2CC1(C)C(=O)NCc1ccc(OC)cc1 (stereo not drawn)	2.2	-0.1	-0.7	1.6	-1.6
CC(=O)N1CCN(c2oc(-c3ccc(COc4ccccc4C)o3)nc2C#N)CC1	-47.2	-196.7	-16.9	-5.7	x
O=C(Nc1ncccc1O)C1CC(=O)N(c2ccc3c(c2)OCO3)C1 (stereo not drawn)	-5.5	-70.4	55.1*	-7.5	13.7
COc1ccc(NC(=O)c2ccnc(Nc3cccc(C)c3)c2)cc1	2.7	0.2	-151.5	-0.7	-0.1
Cc1nnc(NC(=O)c2cn(-c3ccc(Br)cc3)nn2)s1	0.2	34.1*	-84.7	3.3	18.8
CCOc1ccc(NC(=O)Cn2c(=O)n(Cc3ccncc3)c(=O)c3ncccc32)cc1	22.4	11.6	17.0	-3.4	19.6
CC1CCCN(C(=O)c2snc3c(=O)n(C(C)C)c(=O)[nH]c23)C1 (stereo not drawn)	6.4	5.4	2.7	2.3	3.4
Cc1ccc(S(=O)(=O)N[C@H](Cc2ccccc2)C(=O)NCc2cscn2)cc1C	8.7	18.7	13.2	2.6	-3.5
CC(=O)N1CCc2cc(S(=O)(=O)Nc3ccccc3C)ccc21	-10.3	-16.5	0.2	2.0	-5.5
O=C(Cc1ccc(NC(=O)N2CCCCc3ccccc32)cc1)NCc1cccnc1	-4.9	-0.1	-9.8	0.0	-7.3
Cc1cccc(NC(=O)c2cn(CC(=O)NC3CCCC3)c3nc(C)ccc3c2=O)c1	-0.4	0.2	19.3	-7.4	47.7*
O=C(Cc1nnc(-c2cnccn2)o1)NCc1cccc(Cl)c1	-2.0	-4.7	-7.0	4.3	-4.9
Cc1cc(C)n(CC(=O)N2N=CCC2(O)C(F)(F)F)n1 (stereo not drawn)	4.1	8.3	37.0*	-0.3	12.6
Cc1ccc(-c2nc(NC(=O)c3c(-c4ccccc4)noc3C)sc2C)cc1Cl	5.3	-8.5	-42.2	-3.7	-5.4
Cc1cnn(CC2CCCN2Cc2csc(-c3cnn(C)c3)n2)c1 (stereo not drawn)	-32.9	-120.2	-39.2	-9.8	x
O=C(c1ccccc1F)N1CCC2(CC1)OCCN2S(=O)(=O)c1ccc(Cl)cc1	15.2	23.0	0.0	5.9	8.0
COc1cccc(-c2cc(=O)[nH]c(Nc3nc(C)c4ccccc4n3)n2)c1	12.2	58.0*	9.9	-0.7	20.4
CCOc1ccccc1N1CCN(Cc2cn[nH]c2-c2ccccc2)CC1	3.0	-21.1	-52.9	2.8	-3.0
COc1ccc(-c2csc3ncn(CC(C)=O)c(=O)c23)cc1	5.1	-21.5	-17.0	-4.5	-34.5
O=C(COC(=O)C(Cc1ccccc1)NC(=O)c1ccccc1)NCc1ccc2c(c1)OCO2 (stereo not drawn)	2.1	10.1	-6.2	4.8	46.8*
